Hit rate of the full screen: of about 1,500 compounds, about 920 (61%) were called active. The rule behind the calls is not given here. The set was probably picked from earlier hits. This is one part of the list. Entries with a potency or affinity are not part of this list.
Experiment: Vero 76 cell cytotoxicity, dose response, cytotoxicity control for VEEV inhibitor project (AID 588719)
Settings: Vero 76 cells viability, cytotoxicity counter-screen; series mostly up to 25 µM

Compound | outcome
Cn1c(SCC(=O)c2ccccc2)nnc1-c1ccccn1 | inactive
CCc1cc(C(=O)c2ccc(OC)cc2)c(NC(=O)CN2CCN(C)CC2)s1 | inactive
O=C(Nc1ccccc1)N1CCN(C2c3ccccc3-c3ccccc32)CC1 | inactive
Cc1ccc(-c2nc(CCN3C(=O)c4ccccc4C3=O)cs2)cc1 | inactive
CCN(CC)c1ccc(S(=O)(=O)N2CCOCC2)cc1NC(=O)COC(=O)/C=C/c1ccc(C)o1 | inactive
CC(=O)N1CCC(C(=O)Nc2cc(S(=O)(=O)N3CCCCC3)ccc2C)CC1 | inactive
COCOCCn1cc(CN2CCS(=O)(=O)N(Cc3ccc(-c4ccc(F)nc4)cc3)C(CC(C)C)C2=O)nn1 (stereo not given) | inactive
CN1CCN(c2ccc(-c3cccc(NC(=O)COc4ccc(Cl)cc4Cl)c3)nn2)CC1 | inactive
Cc1ccc(C(C[N+](=O)[O-])Sc2ccc(N)cc2)cc1 (stereo not given) | inactive
COc1ccc(CCNc2cc(C)nc3c(-c4ccccc4)cnn23)cc1OC | inactive
CCOC(=O)C1CCN(C(c2ccccn2)c2c(C)[nH]c3ccccc23)CC1 (stereo not given) | inactive
O=c1[nH]c(-c2ccccn2)nc2sc(-c3ccccc3)cc12 | inactive
C=CCn1c(SCC(=O)c2cccs2)nc2sc(C)c(C)c2c1=O | inactive
Cn1c(=O)c2[nH]c(CSCc3ccccc3)nc2n(C)c1=O | inactive
Cc1ccc(CNc2ccc(O)cc2)cc1 | inactive
O=C(/C=C/c1ccc2c(c1)OCO2)c1ccccn1 | inactive
CN1C/C(=C\c2ccc(N3CCOCC3)cc2)C(=O)/C(=C/c2ccc(N3CCOCC3)cc2)C1 | inactive
Nc1cnn(C2OC(CO)C(O)C2O)c(=O)n1 (stereo not given) | inactive
Cc1ccccc1Oc1ccc2c(c1)[C@@H]1C[C@H](N(C)C(=O)c3ccco3)[C@H]([C@H](C)O)C(=O)N1CC2 | inactive
CCOc1ccc(-c2c(C(=O)N/N=C(\C)c3cccs3)nnn2-c2nonc2N)cc1 | inactive
CCOC(=O)c1oc2ccc(Br)cc2c1NC(=O)CN1CCN(C)CC1 | inactive
Cc1nn(CC(=O)Nc2nccs2)c(C)c1[N+](=O)[O-] | inactive
O=C1CCCCC1Nc1ccc2ccccc2c1 (stereo not given) | inactive
CC(C)(C)C1CCC(=NNc2ccc(S(N)(=O)=O)cc2[N+](=O)[O-])CC1 (stereo not given) | inactive
NC(=S)N/N=C/c1ccc(-c2ccc(SC(F)F)cc2)o1 | inactive
CCN1CCN(CCCNC(=O)c2cc3c(s2)-c2ccccc2OC3)CC1 | inactive
CCN(CC)CCCNC(=O)c1ccc2c(Cl)c3c(nc2c1)CCCC3 | inactive

Compound | outcome
O=C1CC(/C=C/c2ccc(Cl)cc2)=Nc2ccccc2N1 | inactive
CN1CCN(NC(=O)c2cc(-c3cccc(Cl)c3)nc3ccccc23)CC1 | inactive
CCOC(=O)c1c(CN2CCOCC2)n(-c2ccccc2)c2ccc(O)cc12 | inactive
O=C(NC1CCCCC1)c1ccc2ccccc2c1O | inactive
CC(C)/C(C=O)=C(/NC1CCCCC1)c1ccccc1 | inactive
CN1c2ccccc2C(C)(C)C12CC(c1ccc(S(=O)(=O)N3CCCCC3)cc1)=NO2 (stereo not given) | inactive
COc1ccc(OC)c2cc3ccccc3cc12 | inactive
O=C(O)CCc1ccc(-c2ccccc2)n1-c1ccc(C(=O)O)cc1 | inactive
COc1cccc(C#Cc2ccc3c(c2)O[C@H](CN(C)C)[C@@H](C)CN([C@@H](C)CO)S3(=O)=O)c1 | inactive
O=C(Cc1n[nH]c(=O)c2ccccc12)OCc1c(Cl)cccc1Cl | inactive
CC(=O)c1c(O)c(C)c(O)c2c1OC1=Cc3c(c(C)nn3C)C(=O)C12C (stereo not given) | inactive
Cc1onc(-c2ccc(Cl)cc2Cl)c1-c1csc(N/N=C/c2ccccc2Cl)n1 | inactive
Cc1cccc(NC(=O)CSc2cc(C)c(C#N)c3nc4ccccc4n23)c1 | inactive
CN(C)CCNC(=O)c1cc2sc3ccccc3c2s1 | inactive
C(=N\Nc1nncc2ccccc12)/c1ccccc1 | inactive
Cc1ccc2c(Cl)cc(Cl)c(O)c2n1 | inactive
CCOC(=O)c1c(-c2cccc3ccccc23)csc1NC(=O)C1C2CCC(O2)C1C(=O)O (stereo not given) | inactive
CN(C)S(=O)(=O)c1cccc(C(=O)Nc2ccccc2C(=O)NC2CC2)c1 | inactive
CC(C)c1ccc(N=Cc2c(O)n(C3CC3)c(=S)[nH]c2=O)cc1 | inactive
CCOC(=O)CCCc1ccc(/C(C)=N/NC(N)=S)cc1 | inactive
CC(Sc1ccc(S(=O)(=O)N2CCOCC2)cn1)c1ccccc1Cl (stereo not given) | inactive
CC(C)(C)c1cc[n+](C2=C([O-])c3ccccc3C(=O)/C2=N\S(=O)(=O)c2cccs2)cc1 | inactive
Cc1ccccc1NS(=O)(=O)c1ccc(C(=O)NCc2ccccc2CN2CCCC2)cc1 | inactive
O=C(CCCOc1ccc(Cl)cc1Cl)Nc1ccccc1C(=O)O | inactive
O=C(Oc1oc(-c2ccco2)nc1C=Nc1ccc(Cl)cc1)c1ccco1 | inactive
CC1(C)Nc2ccccc2C(=O)N1c1ccc(Br)cc1 | inactive
COc1ccc(C/C(N)=N/OC(=O)c2cccs2)cc1 | inactive

Compound | outcome
Cc1cc(O)c(-c2cc(C(=O)NCCc3ccc(S(N)(=O)=O)cc3)[nH]n2)cc1C | inactive
NNC(=O)C1CCN(S(=O)(=O)c2ccc(Cl)cc2)CC1 | inactive
Cc1cc(C)c2c(=O)n(CC(=O)NC3CCCC3)sc2n1 | inactive
COc1ccc(-c2cc(C(=O)Nc3c(C)n(C)n(-c4ccccc4)c3=O)c3ccccc3n2)c(OC)c1 | inactive
Cc1cc(NC(=O)COC(=O)c2c(Cl)cccc2Cl)no1 | inactive
COc1ccccc1/C=C/C(=O)c1ccccc1 | inactive
COc1ccc(C)c2sc(N(CCCN(C)C)C(=O)c3ccc4c(c3)OCCO4)nc12 | inactive
COC(=O)CCC1(C(N)=O)CCC(=O)c2ccccc21 (stereo not given) | inactive
CC1(C)Cc2c(sc(NC(=O)COc3cccc4ccccc34)c2C#N)C(C)(C)N1 | inactive
OCCCNc1cc(-c2ccnc(Nc3cccc(Cl)c3)n2)ccn1 | inactive
CCCC(C)NC(=O)c1ccccc1SC (stereo not given) | inactive
CC1(C)CCCN(Cc2c(O)ccc3c(=O)c(-c4nc5ccccc5s4)c(N)oc23)C1 | inactive
CCOC(=O)C1=NNC(=O)C1 | inactive
O=C(Nc1ccc(Cl)c(Cl)c1)Nc1ccccc1C(=O)O | inactive
CCN(CC)CCN(Cc1cc2ccc(C)cc2[nH]c1=O)C(=O)Nc1ccc(Cl)cc1 | inactive
O=C(COc1cccc2ccccc12)Nc1ccc(Cl)cc1C(=O)O | inactive
CCN(CC)CCNC(=O)c1cc2cc(Br)ccc2s1 | inactive
CC(=O)Nc1cc[n+](CC(=O)c2cccc([N+](=O)[O-])c2)cc1 | inactive
Nc1ccc(C(=O)OCc2nc3cc4ccccc4cc3[nH]2)cc1 | inactive
C[C@@H]1CN([C@H](C)CO)C(=O)CCCn2nncc2CO[C@@H]1CN(C)C(=O)c1cc(-c2ccccc2)on1 | inactive
COc1ccc(-c2onc(C)c2-c2ccc3c(c2)OCCO3)c(O)c1 | inactive
Cc1[nH]c2ccc(-c3nnc(SCC(=O)c4ccccc4F)o3)cc2c1C | inactive
O=C(CCCN1C(=O)/C(=C\c2ccco2)SC1=S)Nc1ccc2ccccc2c1 | inactive
CCOC(=O)c1c(NC(=O)C(C)Sc2cccc[n+]2[O-])sc2c1CCN(Cc1ccccc1)C2 (stereo not given) | inactive
Cc1nc2c(sc3nc(N4CCOCC4)c4c(c32)CC(C)(C)OC4)c(-c2ccccc2)c1C(=O)O | inactive
CC(C)CCOC(=O)C[N+](C)(C)CCOC1CC2CCC1(C)C2(C)C (stereo not given) | inactive
CC(Sc1nnc(Nc2ccccc2)s1)C(=O)Nc1nc(-c2ccccc2)cs1 (stereo not given) | inactive

Compound | outcome
O=C1NC(=O)N(Cc2ccccc2)C(=O)/C1=C/C=C/c1ccco1 | inactive
CCOC(=O)N1CCN(S(=O)(=O)c2ccc(C(=O)N(CCCN(C)C)c3nc4ccc(CC)cc4s3)cc2)CC1 | inactive
COc1ccccc1C1CCCN1Cc1nc(-c2ccc(C)s2)oc1C (stereo not given) | inactive
NCCSc1c(-c2ccc(F)cc2)[nH]c2ccccc12 | inactive
CSc1nnc2c3ccccc3n(CCc3ccccc3)c2n1 | inactive
CN(C)CC/C=C1/c2ccccc2Sc2ccc(Cl)cc21 | inactive
CCCc1cc(C(=O)Nc2cnn(Cc3ccc(F)cc3)c2)no1 | inactive
COc1cc(C2C(C#N)=C(N)Oc3c2ccc2ccccc32)ccc1OCC(=O)Nc1ccc(C)cc1 (stereo not given) | inactive
COc1cccc(N2C(=O)/C(=C/c3ccc(C)o3)C(=O)NC2=S)c1 | inactive
CNCCCC12CCC(c3ccccc31)c1ccccc12 | inactive
Cc1ccccc1S(=O)(=O)N(C)C[C@H]1OCc2cnnn2CCCC(=O)N([C@H](C)CO)C[C@H]1C | inactive
CCOc1ccccc1CNC(=O)c1cc2oc3ccccc3c2n1C | inactive
Cc1oc(C(C)(C)C)cc1-c1cc(NC(=O)c2ccc([N+](=O)[O-])cc2)n[nH]1 | inactive
COc1ccc(C2(C)ON(c3ccccc3C(F)(F)F)C2=O)cc1 (stereo not given) | inactive
COc1ccccc1[C@@]1(C)ON(c2ccccc2C(F)(F)F)C1=O | inactive
O=C(CCN1C(=O)/C(=C/c2ccccc2F)SC1=S)NCCc1ccc(O)cc1 | inactive
O=C(O)CCN1C(=O)/C(=C2\C(=O)N(Cc3ccc(F)cc3)c3ccccc32)SC1=S | inactive
COc1cc(NC(C)CCCN)c2nc(C)ccc2c1Oc1ccc(F)cc1 (stereo not given) | inactive
O=c1c2ccccc2nc(-c2ccoc2)n1CCc1ccccc1 | inactive
CCc1[nH]nc(C(=O)NC2CCCc3c2cnn3-c2cc(C)cc(C)c2)c1C (stereo not given) | inactive
COc1ccc(OCCn2c(C)nc3ccccc32)cc1 | inactive
CCCCCCCCCCOC(=O)Cn1c(COc2cccc(OC)c2)[n+](C)c2ccccc21 | inactive
O=C(CSC1=Nc2ccccc2C2CC=NN12)Nc1ccc2c(c1)OCO2 (stereo not given) | inactive
NC(=O)c1ccc(NC(=O)COC(=O)C2COc3ccccc3O2)cc1 (stereo not given) | inactive

From PubChem BioAssay AID588719 (Southern Research Specialized Biocontainment Screening …, 2011)
